Data on 16 molecules can be found in article PMC11062922 (Nature Chemical Biology, 2023).

Read-outs that look alike come from different tables or passages of the source.

What all share (design): species or system human, MV4-11 + K-562 + COLO205 + SK-N-BE2 + OVCAR-8
For one assay, the system named is EPHA2. To be noted: read-out: apparent Kd, n = 1.
For the next assay, the system named is EPHA4. The following applies: read-out: apparent Kd, n = 1.
Another assay relates to EPHB2. The following applies: read-out: apparent Kd, n = 1.
Another assay relates to EPHB4. The following applies: read-out: apparent Kd, n = 1.
The test system of another assay is MAP4K5. The following applies: read-out: apparent Kd, n = 1.
In a further assay the test system is MAPKAPK2. The following applies: read-out: apparent Kd; compound concentrations:100 nM and 1000 nM (sheet 'Samples'); n = 1.
The test system of the next assay is NLK. To be noted: read-out: apparent Kd; compound concentrations:100 nM and 1000 nM (sheet 'Samples'); n = 1.
Another assay concerns PDGFRB. The following applies: read-out: apparent Kd, n = 1.
Another assay has as its system TGFBR2. To be noted: read-out: apparent Kd; compound concentrations:100 nM and 1000 nM (sheet 'Samples'); n = 1.
A further assay has as its system BUB1. To be noted: read-out: apparent Kd, n = 1.
For the next assay, the system named is TAOK1. To be noted: read-out: apparent Kd, n = 1.
The next assay concerns CSNK1D. To be noted: read-out: apparent Kd; compound concentrations:100 nM and 1000 nM (sheet 'Samples'); n = 1.
The next assay relates to MAPK9. The following applies: read-out: apparent Kd, n = 1.
Another assay deals with NQO1. To be noted: read-out: apparent Kd; compound concentrations:100 nM and 1000 nM (sheet 'Samples'); n = 1.
The subject of the next assay is NQO2. The following applies: read-out: apparent Kd; compound concentrations:100 nM and 1000 nM (sheet 'Samples'); n = 1.
The test system of another assay is T1, DJA1.
T1 construct: gene DNAJA1
The following applies: read-out: apparent Kd; compound concentrations: 100 nM and 1000 nM (sheet 'Samples'), CATDS: 0.15894194998460401; n = 1.

The test system of another assay is PIK3CD. The following applies: read-out: apparent Kd; compound concentrations: 100 nM and 1000 nM (sheet 'Samples'), CATDS: 0.457718684353002; n = 1.
In a further assay the test system is MAP2K1. To be noted: read-out: apparent Kd; compound concentrations: 100 nM and 1000 nM (sheet 'Samples'), CATDS: 5.9486551355906997E-2; n = 1.
A further assay has as its system MAP2K2. To be noted: read-out: apparent Kd; compound concentrations: 100 nM and 1000 nM (sheet 'Samples'), CATDS: 6.4354786580358606E-2; n = 1.
Where [1] appears, read: compound concentrations:100 nM and 1000 nM (sheet 'Samples').

In the case of `CCN(CC)CCOc1ccc(Nc2ncc3cc(-c4c(Cl)cccc4Cl)c(=O)n(C)c3n2)cc1` [SB-601273], the potency estimated from few doses in the assay on EPHA2 (setting [1]) is 30.3 nM; in the assay on EPHA4 (setting [1]), 162 nM; in the assay on EPHB2 (setting [1]), 108 nM; in the assay on EPHB4 (setting [1]), 30.2 nM; in the assay on MAP4K5 (setting [1]), 2360 nM; in the assay on MAPKAPK2, 320 nM. The potency estimated from few doses with NLK is 1310 nM; with PDGFRB (setting [1]), 576 nM; in the assay on TGFBR2 it was 1260 nM.

On to `O=C1N=C(NCc2cccs2)SC1Cc1ccc2ncccc2c1` (centres unmarked) [RO4629078-000], for which the potency estimated from few doses in the assay with BUB1 (compound concentrations: 100 nM and 1000 nM (sheet 'Samples'), CATDS: 7.2203356914043596E-3) is 1930 nM; in the assay on EPHA2 (compound concentrations: 100 nM and 1000 nM (sheet 'Samples'), CATDS: 1.36009605508639E-2) it was 342 nM; in the assay with EPHA4 (compound concentrations: 100 nM and 1000 nM (sheet 'Samples'), CATDS: 1.66325304555619E-2) it was 238 nM; in the assay with EPHB2 (compound concentrations: 100 nM and 1000 nM (sheet 'Samples'), CATDS: 1.9892167159836899E-2), 178 nM; with EPHB4 (compound concentrations: 100 nM and 1000 nM (sheet 'Samples'), CATDS: 2.1087498416613601E-2), 162 nM; with TAOK1 (compound concentrations: 100 nM and 1000 nM (sheet 'Samples'), CATDS: 7.4050083824812101E-3), 1730 nM.

`CN(C)Cc1ccc(-c2ccc3c(Nc4ccc(Oc5ccccn5)cc4)ccnc3c2)o1` [GW567148X]: the potency estimated from few doses in the assay with EPHA4 (compound concentrations: 100 nM and 1000 nM (sheet 'Samples'), CATDS: 2.1324962018011699E-2) is 824 nM; with EPHB2 (compound concentrations: 100 nM and 1000 nM (sheet 'Samples'), CATDS: 2.3863521838316901E-2) it was 615 nM; in the assay on EPHB4 (compound concentrations: 100 nM and 1000 nM (sheet 'Samples'), CATDS: 2.5851405238779799E-2) it was 509 nM.

As to `Nc1nc(N)c2nc(-c3ccccc3)[nH]c2n1` [SKF-12778], the potency estimated from few doses with CSNK1D is 2130 nM; with MAPK9 (setting [1]), 2000 nM; in the assay with NLK, 1660 nM.

Turning to `Cc1cc(O)cc(C)c1/C=C/c1cncc(-c2nn[nH]n2)c1.Cl` [GW441806A], the potency estimated from few doses in the assay on EPHA2 (compound concentrations: 100 nM and 1000 nM (sheet 'Samples'), CATDS: 4.6112446535010898E-2) was 1310 nM.

In the case of `COc1cc2ncn(-c3cc(OCCCc4ccccc4)c(C(N)=O)s3)c2cc1OC` [GSK205189A], the potency estimated from few doses in the assay with EPHA4 (setting [1]) was 1250 nM; in the assay with EPHB2 (setting [1]), 697 nM; with EPHB4 (setting [1]), 636 nM.

Take `Fc1ccc(-c2c(-c3ccncc3)[nH]c3nccnc23)cc1` [RO1155697-000]: the potency estimated from few doses in the assay on BUB1 (setting [1]) is 1970 nM; in the assay with CSNK1D, 8.23 nM; in the assay with MAPK9 (setting [1]), 368 nM; in the assay on NQO1, 1590 nM; in the assay with TAOK1 (setting [1]) it was 1150 nM.

Consider `COc1cc2ncn(-c3cc(OCc4cccs4)c(C(N)=O)s3)c2cc1OC` [GSK312948A], for which, in the assay on MAP4K5 (setting [1]), the potency estimated from few doses was 116 nM.

Regarding `CN1CCc2ccc(Nc3nccc(-c4c(-c5cccc(NC(=O)c6c(F)cccc6F)c5)nc5ccccn45)n3)cc2C1.Cl` [GSK1010829B], the potency estimated from few doses in the assay with MAP4K5 (compound concentrations: 100 nM and 1000 nM (sheet 'Samples'), CATDS: 3.0196131161379001E-2) was 2130 nM; with TAOK1 (compound concentrations: 100 nM and 1000 nM (sheet 'Samples'), CATDS: 4.1687643746907199E-2) it was 830 nM.

In the case of `CNC(=O)c1ccccc1Nc1nc(Nc2cccc(CS(C)(=O)=O)c2)ncc1C.O=CO` [GSK1520489A], the potency estimated from few doses is 66.2 nM in the assay with EPHA2 (compound concentrations: 100 nM and 1000 nM (sheet 'Samples'), CATDS: 2.7940284559804102E-2); 1170 nM in the assay on MAPK9 (compound concentrations: 100 nM and 1000 nM (sheet 'Samples'), CATDS: 1.0219205948468601E-2); 1420 nM in the assay on PDGFRB (compound concentrations: 100 nM and 1000 nM (sheet 'Samples'), CATDS: 9.8482456119854799E-3).

In the case of `Cn1cc(-c2cnc(N)c3c(-c4ccc5c(c4)CCN5C(=O)Cc4ccccc4)csc23)cn1` [GSK2593074A], the potency estimated from few doses in the assay with MAP4K5 (setting [1]) was 302 nM.

In the case of `CNc1nccc(-c2c(-c3ccc(F)cc3)ncn2C2CCN(C)CC2)n1` [SB-222903], the potency estimated from few doses with BUB1 (setting [1]) is 1920 nM; in the assay with CSNK1D it was 11.1 nM; in the assay with MAPK9 (setting [1]) it was 462 nM; in the assay with MAPKAPK2 it was 49 nM; in the assay on NLK it was 19.1 nM.

Take `CC(=O)N1CCN(c2ccc(Nc3nccc(-c4sc(C(C)C)nc4-c4cccc(NS(=O)(=O)c5ccccc5)c4)n3)cn2)CC1` [GSK1645872A]: the potency estimated from few doses with BUB1 (compound concentrations: 100 nM and 1000 nM (sheet 'Samples'), CATDS: 3.26865073204873E-2) is 604 nM.

As for `CC(=O)c1c(-c2ccncc2)[nH]c(-c2ccncc2)c1C` [GW493036X], the potency estimated from few doses in the assay with CSNK1D is 2040 nM; in the assay on NQO2 it was 1110 nM.

For the molecule `Cn1cc(-c2ccc3c(c2)CCN3C(=O)Cc2cc(F)cc(C(F)(F)F)c2)c2c(N)ncnc21` [GSK2635225A], the potency estimated from few doses is 902 nM with DJA1 and 139 nM in the assay with PIK3CD.

Consider `N#Cc1cnc2cc(-c3cnc(CNCCN4CCOCC4)s3)ccc2c1Nc1ccc(Oc2ccccc2)cc1` [GW664114X], for which the potency estimated from few doses was 606 nM in the assay on MAP2K1; 499 nM in the assay on MAP2K2; 199 nM with MAP4K5 (compound concentrations: 100 nM and 1000 nM (sheet 'Samples'), CATDS: 0.103025865385486).
